In the library only some 3% were active in any assay of this set; here they are far more common.
KCNH2 3.1 inh: KCNH2 3.1 (human) potassium channel inhibition; activity change, % (tested at about 1.8 µM); U2OS KCNH2 3.1, thallium flux FluxOr; hits give low values; AID 720553; hit rate 0.95% among 340,000;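 active = maximum activity change below -70%; inconclusive = maximum activity change from -70% to -50%; inactive = maximum activity change above -50%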;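 also: thallium influx rate constant from kinetic fluorescence after stimulation buffer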
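FluxOr-based Tl+ influx in U2OS cells transduced with KCNH2 3.1 virus; rate constants normalized to DMSO controls.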
BCR signal inh: chronic active BCR signaling inhibition; ABC-DLBCL IkBa-CBG/CBR reporter, luminescence ratio, 4 h; Potency, µM (top dose mostly 46.1 µM), hits mostly inhibitors; hit rate 0.05% among 340,000; active = well fitted inhibition curve with a large enough effect in the signal ratio, with a control signal flat, not every such curve was filed as active; inconclusive = small, poorly fitted or top-dose-only effect, or effect the other way, or a change in a side signal; the % refers to the signal ratio
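Compounds up to 46 uM were incubated four hours with TMD8 cells whose green CBG68 luciferase is fused to IkappaBalpha; red CBR luminescence normalised the signal, and concentration-effect curves were fitted to fusion, red and ratio data.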
ALOX12 inh: blocks human arachidonate 12S-lipoxygenase; purified 12hLO, xylenol orange hydroperoxide absorbance; hit rate 1.1% among 580,000; P18054; AID 1671190; Potency, µM (doses to about 108 µM), actives largely listed as inhibitors; active = well fitted inhibition curve with a large enough effect; inconclusive = small, poorly fitted or top-dose-only effect, or another doubt; inactive = no such curve, though single readings can be large or run the other way
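Purified human 12hLO (150 nM final) in 25 mM Hepes, 0.01% Triton X-100, pH 7.0 was preincubated 15 min at room temperature with compound. Then 40 uM arachidonic acid was added, 30 min. Hydroperoxide was read by Fe-XO absorbance ratio 573/405 nm.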
LDHA inh: LDHA (human) enzyme inhibition; P00338; purified LDHA, NADH/diaphorase-resazurin fluorescence; hits give low values; activity change, % (values are at about 110 or 230 µM); hit rate 0.15% among 480,000; AID 1347041; in the data active = activity change below about -30%; inconclusive = mostly about -25% to -30%
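Human LDH5 at 2 nM final in Tris HCl pH 7.4 with 0.06 mM NADH and 0.2 mM pyruvate, reacted 5 minutes at room temperature. Remaining NADH coupled via diaphorase/resazurin; resorufin fluorescence read at 0 and 20 minutes, normalized to enzyme-free and DMSO wells.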
ClpP mod: qHTS Assay for Activators of ClpP. ATP-dependent Clp protease proteolytic subunit (Bacillus subtilis (strain 168)), P80244. purified B. subtilis ClpP, FRET peptide cleavage, 20 min. AID 651965, 2013. hit rate 1.9% among 340,000. Potency, µM (series often up to 57.5 µM); active = well fitted falling curve with a large enough effect; inconclusive = small, poorly fitted or top-dose-only effect; inactive = no such curve, though single readings can be large or run the other way; also: the source files actives as falling curves though it sought activators and does not explain the sign; nearly all actives have a fitted effect of over 65% in size
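Buffer: 100 mM Tris/HCl pH8, 100 mM KCl, 0.05% low protease BSA, 2.5% glycerol, 0.01% Tween-20. ClpP 10 microg/mL final; 20 min RT; delta FRET normalized to ADEP and DMSO controls.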
KCNH2 WT inh: KCNH2 (human, wildtype) channel inhibition; activity change, % at 1.84 µM; AID 720551; hit rate 0.37% among 340,000; Q12809; U2OS, BacMam KCNH2, thallium flux FluxOr; hits give low values;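 active = maximum activity change below -70%; inconclusive = maximum activity change between -70% and -50%; inactive = maximum activity change above -50%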
Target sequence (Q12809 whole entry, looked up): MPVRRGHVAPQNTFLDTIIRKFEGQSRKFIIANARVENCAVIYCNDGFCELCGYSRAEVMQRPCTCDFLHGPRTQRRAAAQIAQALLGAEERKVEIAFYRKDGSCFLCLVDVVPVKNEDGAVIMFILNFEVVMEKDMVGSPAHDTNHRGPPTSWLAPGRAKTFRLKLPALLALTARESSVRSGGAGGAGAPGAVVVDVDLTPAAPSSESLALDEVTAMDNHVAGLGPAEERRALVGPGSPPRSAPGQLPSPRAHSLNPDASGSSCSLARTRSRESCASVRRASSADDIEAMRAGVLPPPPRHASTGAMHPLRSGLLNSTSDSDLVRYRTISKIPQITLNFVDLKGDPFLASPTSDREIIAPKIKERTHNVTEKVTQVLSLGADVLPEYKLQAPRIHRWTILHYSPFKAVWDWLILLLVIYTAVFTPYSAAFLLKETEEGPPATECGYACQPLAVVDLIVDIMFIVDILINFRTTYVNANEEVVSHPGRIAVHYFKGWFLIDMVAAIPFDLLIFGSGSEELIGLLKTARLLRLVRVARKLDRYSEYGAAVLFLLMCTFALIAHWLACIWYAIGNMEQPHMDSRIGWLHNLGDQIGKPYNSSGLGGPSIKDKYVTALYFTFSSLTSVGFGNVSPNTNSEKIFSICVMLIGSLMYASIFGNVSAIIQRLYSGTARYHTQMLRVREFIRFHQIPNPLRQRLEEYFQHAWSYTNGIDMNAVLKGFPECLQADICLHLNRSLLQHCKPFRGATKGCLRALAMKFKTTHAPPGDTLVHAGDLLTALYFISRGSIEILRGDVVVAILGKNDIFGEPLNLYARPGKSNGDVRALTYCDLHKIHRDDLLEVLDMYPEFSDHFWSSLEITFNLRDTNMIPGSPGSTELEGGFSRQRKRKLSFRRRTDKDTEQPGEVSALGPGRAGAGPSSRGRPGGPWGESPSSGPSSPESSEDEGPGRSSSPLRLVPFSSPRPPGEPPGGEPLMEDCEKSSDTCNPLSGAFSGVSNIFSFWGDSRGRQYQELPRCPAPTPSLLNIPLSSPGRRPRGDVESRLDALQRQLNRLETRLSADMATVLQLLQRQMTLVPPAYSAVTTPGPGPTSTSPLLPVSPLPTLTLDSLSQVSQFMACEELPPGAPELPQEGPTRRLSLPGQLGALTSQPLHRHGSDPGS
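U2OS cells were transduced with wild-type KCNH2 virus (2.03 x 10^8 / mL) for 4 h at room temperature, then cultured overnight at 37 C. Thallium flux was read with FluxOr dye. Rate constants were normalized to DMSO controls.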
Hits are given with their value; - = inactive; ? = inconclusive; . = no result given; ! = not confirmed by another sample.

SMILES	KCNH2 3.1 inh	BCR signal inh	ALOX12 inh	LDHA inh	ClpP mod	KCNH2 WT inh
COc1ccccc1CNC(=O)c1cnc2sc(N3CCCCCC3)nn2c1=O	.	.	-	-	14µM	.
Cc1ccc(S(=O)(=O)c2cn(C)c3cc(N4CCCC4)c(F)cc3c2=O)c(C)c1	.	.	-	-	28µM	.
COC(=O)c1[nH]c2ccccc2c1NC(=O)CN1CCCC(C)C1 (stereo not drawn)	.	.	-	-	.	.
COc1cc2cc(CN(CCCN3CCOCC3)C(=O)Nc3ccccc3F)c(=O)[nH]c2cc1OC	-	-	-	-	.	-
CC1CC(C)(C)NC(=S)N1CCC(=O)N1CCc2ccccc2C1 (stereo not drawn)	?	-	40µM	-	-	-
CCc1c(C)sc(NC(=O)c2ccoc2C)c1C(N)=O	-	-	11µM	-	-	-
O=C1C2CC=C(Cl)CC2C(=O)N1CC1Cc2ccccc2CO1 (stereo not drawn)	-	-	.	-	-	-
CC1=C[C@@H](CN(C)C)[C@H](C(C)C)C[C@H]1Cc1nc2c(C)cccc2[nH]1	.	.	-	.	.	.
CCn1c(CNC(=O)c2ccc3c(c2)OCO3)nnc1SCC(=O)c1ccc(OC)cc1	.	.	?	-30.4	.	.
O=C(NC1CCCc2ccccc21)C1CCN(c2nnc(-n3cccc3)s2)CC1 (stereo not drawn)	-79.1	-	-	-	-	-
COc1ccc(Br)cc1CN1CCN(C(=O)c2ccco2)CC1	-	-	0.5µM	-	-	-
NC(=O)c1c(NC(=O)c2ccccc2)sc2c1CCc1ccccc1-2	-	-	-	-	32µM	-
Cn1c(=O)[nH]c(=O)c2c1nc(Sc1ccccc1)n2CCCc1ccccc1	.	.	-	-	.	.
C/C(=N/O)c1ccccc1O	.	.	-	-	.	.
Cc1ccccc1-c1csc(C(C)(O)c2ccccc2)n1 (stereo not drawn)	.	.	?	-	-	.
CC(C(=O)Nc1ccc(S(=O)(=O)N2CCCC2)cc1)N1CCc2ccccc2C1 (stereo not drawn)	-187	-	-	-	-	-
Nc1ccsc1C(=O)N1CCC2(CCC(=O)N(CC3CCCO3)C2)CC1 (stereo not drawn)	.	.	7.9µM	.	.	.
NCCc1ccc(O)c(O)c1	-	-	2.8µM!	-	-	-
COc1cc(C)ccc1OCCSc1nc2ccc(NC(=O)c3ccc4c(c3)OCO4)cc2s1	.	.	-	-	22µM	.
CN1C(=O)C2(c3ccccc31)C1CCCC=C1C(C#N)=C(N)C2(C#N)C#N (stereo not drawn)	-	?	45µM	-	-	-
O=C(c1cccc(C(=O)N2CCN(Cc3ccccc3)CC2)c1)N1CCN(Cc2ccccc2)CC1	-	-	-	-	-	-
Cc1ccnc(NC(=S)N2CCN(c3ccc(C(F)(F)F)cc3)CC2)c1	.	.	.	-	.	.
CC(NC(=O)CCc1ccccc1)c1ccc2c(c1)OCO2 (stereo not drawn)	-	-	-	-	-	-142
O=C(O)CN1C(=O)/C(=C\c2cc(Br)ccc2OCc2ccccc2Cl)SC1=S	-	-	?	-	.	-
COc1ccc(S(=O)(=O)Nc2cccc(-c3ccc(N4CCCCC4)nn3)c2)c(OC)c1	.	.	11.2µM	-	.	.
SMILES	KCNH2 3.1 inh	BCR signal inh	ALOX12 inh	LDHA inh	ClpP mod	KCNH2 WT inh
C/C(=N\NC(=S)Nc1c(C)cccc1C)c1ccc(OC(F)F)cc1	-	?	35µM	-	.	-
O=C1C=C(c2c(O)ccc3ccccc23)c2ccccc2C1=O	-	.	45µM	-	-	-
Cc1ccccc1OCCCn1c(CO)nc2ccccc21	-	-	-	-	-	-
O=C(CCN1CCN(c2ccccc2F)CC1)Nc1ccc(F)cc1	-	-	-	-	-	-
O=C(NC(=S)NC1CCCCCC1)c1cncc(Br)c1	-	-	32µM	-	-	-
Cn1c(SCC(=O)Nc2nncs2)nnc1C1CC1	-	-	-	-	-	-
CCC(C)c1ccccc1NC(=O)COC(=O)c1ccc2[nH]c3c(c2c1)CCCC3 (stereo not drawn)	-	?	-	-	32µM	-
CN(C)C=Nc1ncc2c3ccccc3n(Cc3ccccc3)c2c1C#N	-	-	-	-	32µM	-
COC(=O)Nc1ccc(OCc2ccccc2)cc1	-	?	-	-	-	-
O=C(c1cccc(Cl)c1)N1CCC(C(=O)N2CCN(Cc3ccccc3)CC2)CC1	-	-	-	-	28.2µM	-
Cc1cccc(C(=O)Nc2sc3c(c2C(=O)NCc2ccccc2)CCC3)c1	.	.	?	-	.	.
Cc1cc(C)c2cc(C(=O)O)[nH]c2c1	.	.	-	-	.	.
COc1ccc(C)cc1NC(=O)CN1C(=O)NC(c2ccc(C)cc2)C2=C1COC2=O (stereo not drawn)	.	.	-	.	.	.
CC(=O)C(C)(CCC(=O)O)CCC(=O)O	.	.	-	-	.	.
O=C(CSc1nc2ccsc2c(=O)n1Cc1ccc(F)cc1)NCc1ccc(Cl)cc1	.	.	-	-	-	.
CC(=O)Nc1ccc(NC(=O)CN2C(=O)NC(c3ccc(C)cc3)C3=C2COC3=O)cc1 (stereo not drawn)	.	.	-	.	.	.
COC(=O)CN1C(c2ccc(OC)cc2)=Nc2ccc(Cl)cc2C1c1ccccc1 (stereo not drawn)	-95.6	?	-	-	-	-
Cc1ccc(NC(=O)c2sc3ncnc(N4CCN(c5ccccn5)CC4)c3c2C)c(C)c1	-114	?	-	-	-	-73
O=C(Cc1cccs1)N1CCN(c2ncnc3c2nnn3-c2ccccc2)CC1	.	.	?	-	.	.
COc1ccccc1NC(=O)N1CCN(c2ccnc3cc(Cl)ccc23)CC1	-	?	-	-	-	-
O=C1C(=O)N(c2ccccn2)C(c2cccc(Oc3ccccc3)c2)/C1=C(\O)c1ccccc1 (stereo not drawn)	.	.	?	-	.	.
O=C(CSc1ccc([N+](=O)[O-])cc1)Nc1cccc(S(=O)(=O)Nc2ccccc2F)c1	.	?	40µM	-	.	-
CC1=C(C(=O)Nc2ccc(C(=O)NCCc3cccs3)cc2)SCCO1	.	.	-	-	.	.
CC(C)=CC(=O)NC(C)c1cc(C)sc1C (stereo not drawn)	.	.	-	-	.	.
CSc1ccc(C(C)NC(=O)c2cc(F)ccc2F)cc1 (stereo not drawn)	.	.	?	-	.	.
SMILES	KCNH2 3.1 inh	BCR signal inh	ALOX12 inh	LDHA inh	ClpP mod	KCNH2 WT inh
O=C(Cc1ccc(Cl)cc1)Nc1cccc(S(=O)(=O)Nc2ccccc2F)c1	?	-	-	-	-	-
COc1cc2cc(CN(CCCO)S(=O)(=O)c3ccccc3)c(=O)[nH]c2cc1OC	-	-	-	-	13µM	-
Cc1cccc(S(=O)C(c2ccccc2)c2ccccc2)c1 (stereo not drawn)	-	.	?	-	-	-
CCOc1ccc2oc(C(=O)OCC(=O)NC3CCCC3)c(C)c2c1	-	-	-	-	-	-
COc1ccc(/C=C/C(=O)OCC(=O)Nc2cc3oc4ccccc4c3cc2OC)cc1	.	-	-	.	.	.
Cn1ncc2c(=S)nc(Cl)[nH]c21	-	.	7.1µM	-	-	-
N#C/C(=C/c1ccc(OCc2ccccc2C#N)c(Br)c1)c1ccccc1	.	.	-	-	.	.
COCCNC(=O)c1c[nH]c2ccc(S(=O)(=O)N3CCC4(CC3)OCCO4)cc2c1=O	-	-	-	-	20µM	-

Screening results: PubChem, National Center for Advancing Translational Sciences (NCATS)
